# PubChem BioAssay AID651702 (NMMLSC, 2012)
# The whole screen tested about 360,000 compounds, of which about 2,400 (0.67%) were called active.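 The calls were made as follows: active = inhibition above about 55% (limit read from the data); inconclusive = no clear call, values can overlap the other calls; inactive = the rest.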 What follows is part of a selection rich in actives, with near analogues and random picks from the rest.
# Experiment: LAMP-1 surface exposure blockers, TALL-104 cells – cell-based, flow cytometry, MLPCN library, primary screen (AID 651702)
# Settings: TALL-104 LAMP-1 surface exposure, at 10 µM, hits give high values
row,Compound,inhibition
1,O=C1NC(=O)N(CCc2ccc(F)cc2)C(=O)/C1=C/C=C/c1ccccc1,57.4% (active)
2,O=c1[nH]c(CN2CC=C(c3ccccc3)CC2)nc2scc(-c3cccs3)c12,-1.3% (inactive)
3,CNCC[C@H](Oc1ccc(C(F)(F)F)cc1)c1ccccc1,10% (inactive)
4,COc1ccccc1CN1CCN(C(=O)Cc2ccccc2)CC1,24.2% (inactive)
5,O=C(CCNS(=O)(=O)c1ccccc1)Nc1ccc(Cl)cc1C(=O)c1ccccc1,-5.4% (inactive)
6,Cc1cccc(OP(=O)(Oc2cccc(C)c2)OC(c2ccccc2)C(F)(F)F)c1 (stereo not given),0.4% (inactive)
7,COC(=O)C1=C(c2ccc(Cl)c(C(F)(F)F)c2)C[C@@H]2CC[C@H]1N2C(=O)NC(C)C,-10.7% (inactive)
8,CCOC(=O)C1CN(C)CCC1=O (stereo not given),-3.9% (inactive)
9,O=C(Nc1cccc2ccccc12)N1CCC2(CC1)OCCO2,-7.6% (inactive)
10,CCOC(=O)[C@]12Cc3ccccc3[C@H]1N(C1CCCCC1)C(=O)c1cc(OC)ccc12,57.3% (active)
11,CN1CCC[C@@H]1CCO[C@](C)(c1ccccc1)c1ccc(Cl)cc1,3.8% (inactive)
12,CCCCCCCCCCCCn1ccc(=N)cc1,27.1% (inactive)
13,COc1ccc(CNCCc2ccc3c(c2)OCO3)c(OC)c1OC,5.7% (inactive)
14,OC1/C(=C/c2ccc(C(F)(F)F)cc2)N2CCC1CC2 (stereo not given),-6.5% (inactive)
15,Cc1cccc(NC(=O)N2CC3CC(C2)c2cccc(=O)n2C3)c1 (stereo not given),-2.7% (inactive)
16,O=C1NC(=O)N(Cc2ccco2)C(=O)/C1=C\c1ccc(-c2ccc(F)cc2)o1,76.4% (active)
17,CCOP(=S)(OCC)C(O)CCCCCn1c(=O)c(F)cn(C2CCCO2)c1=O (stereo not given),1.5% (inactive)
18,O=[N+]([O-])c1ccc(C2C3C(c4ccccc4)=NC4(CCCCC4)N32)cc1 (stereo not given),0.6% (inactive)
19,CCOc1ccc(-c2cc(C)[n+](CCN(CC)CC)c(-c3ccc(OCC)cc3)c2)cc1,77.5% (active)
20,COc1cc(-n2c(=S)[nH]c3ccc(C)cc3c2=O)c(Cl)cc1Cl,1.2% (inactive)
21,CCOC(=O)[C@]12Cc3cc(OC)ccc3[C@H]1N(C(C)C)C(=O)c1ccccc12,3.3% (inactive)
22,CN1CCC(OC(=O)c2cccc(F)c2)CC1,-4.7% (inactive)
23,COc1ccc(CNCCc2c[nH]c3ccccc23)cc1OC,21.9% (inactive)
24,COCc1cc(OC(=O)N(C)C)nc(-c2ccc(C)c(Cl)c2)n1,-8.4% (inactive)
25,COc1ccc(-n2c(O)c(C(C)=Nc3ccc4c(c3)CCC4)c(=O)[nH]c2=O)cc1,-0.2% (inactive)
26,Cc1ccc(CN2CCCC(C(=O)c3ccc4c(c3)OCO4)C2)cc1C (stereo not given),-2.3% (inactive)
27,O=C(CCCn1c(=O)[nH]c2cc(Cl)ccc2c1=O)N1CCC2(CC1)OCCO2,2% (inactive)
28,Cc1cc(N2C(=O)C3CCCN3C2c2ccc(Cl)c(Cl)c2)no1 (stereo not given),1.1% (inactive)
29,COc1ccc(Br)cc1CNCCc1cccc(Cl)c1,75.9% (active)
30,CC(=O)OC1C2(CC3N4C(=O)C5(CO)SSC4(CC31O)C(=O)N5C)OC(C)C(C)(C)C2=O (stereo not given),74.7% (active)
